Some test systems named below: T-47D breast; BT-549 breast; MDA-MB-435 melanoma; SW-620 colon; HCT-116 colon; HCC-2998 colon; KM12 colon; MCF7 breast.
Holding throughout (experiment): NCI-60 one-dose screen, 48 h (100 = growth as untreated, 0 = no growth, -100 = all killed)
Common to all, as to conditions: 10 µM unless noted

Where “and” joins values, the source holds several entries; their conditions need not be identical. Identical values can stand only once. The panel holds about 83,000 compounds, 20% with a hit somewhere; the sample as a whole holds those more often.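 Cell lines were cultured in 96-well plates, exposed to a single compound concentration, and assessed for percent growth 48 hours later.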 Calls of active or inactive are those of the source. How the source made its calls: active means growth percent below 10; inactive means the rest.

For the compound `CN(Cc1ccccc1)c1nc(Cl)c(C2CC(c3ccc(F)cc3)=NN2C=O)s1` (centres undefined), the growth in the assay on T-47D breast was 85.5% (inactive); in the assay on BT-549 breast it was 113% (inactive); with MDA-MB-435 melanoma, 96.8% (inactive); in the assay with SW-620 colon, 101% (inactive); in the assay with HCT-116 colon, 86.9% (inactive); in the assay with HCC-2998 colon it was 95.4% (inactive). Moreover, the growth in the assay on KM12 colon is 93.2% (inactive).
For `N#Cc1cc(-c2ccnc(Nc3ccc(NC(=O)CCl)cc3)n2)ccc1N1CCCC1`, the growth was -68.2% (active) in the assay with T-47D breast; -65% (active) in the assay with BT-549 breast; -47.6% (active) in the assay on MDA-MB-435 melanoma; -36.9% (active) in the assay with SW-620 colon; -19.1% (active) in the assay on MCF7 breast; -37.2% (active) in the assay with HCT-116 colon. The growth in the assay on HCC-2998 colon is -79.5% (active); in the assay on KM12 colon it was -11.6% (active).
As to `N#Cc1c(N)nnn1Cc1cc(=O)oc2ccc(O)cc12`, the growth in the assay on T-47D breast is 98% (inactive); in the assay with BT-549 breast, 111% (inactive); in the assay with MDA-MB-435 melanoma it was 105% (inactive); in the assay on SW-620 colon, 104% (inactive); in the assay with MCF7 breast, 96.8% (inactive); with HCT-116 colon, 89.3% (inactive). Also, the growth is 110% (inactive) in the assay with HCC-2998 colon and 107% (inactive) with KM12 colon.
Consider `COC(=O)c1nc(-c2ccccc2)oc1S(=O)(=O)N(C)CCO`, for which the growth is 44.5% (inactive) in the assay with T-47D breast; 72.5% (inactive) in the assay with BT-549 breast; 60.9% (inactive) in the assay with MDA-MB-435 melanoma; 40.4% (inactive) with SW-620 colon; 46.7% (inactive) in the assay with HCT-116 colon; 99.4% (inactive) in the assay with HCC-2998 colon. For the same compound, the growth with KM12 colon is 89.4% (inactive).
In the case of `O=C(CC1(O)C(=O)Nc2ccc(Br)cc21)c1ccc(Cl)cc1` (centres undefined), the growth was 84.4% (inactive) with T-47D breast; 99.9% (inactive) in the assay on BT-549 breast; 109% (inactive) with MDA-MB-435 melanoma; 99% (inactive) in the assay on SW-620 colon; 98% (inactive) in the assay on HCT-116 colon; 104% (inactive) in the assay on HCC-2998 colon. Also, the growth in the assay with KM12 colon was 99.5% (inactive).
On to `O=c1oc2c(Br)cc(Br)cc2cc1-c1cc(-c2ccc(-c3cc(-c4cc5cc(Br)cc(Br)c5oc4=O)nc(-c4cc5cc(Br)cc(Br)c5oc4=O)c3)cc2)cc(-c2cc3cc(Br)cc(Br)c3oc2=O)n1`, for which the growth in the assay with T-47D breast is 98.9% (inactive); with BT-549 breast, 112% (inactive); in the assay with MDA-MB-435 melanoma it was 114% (inactive); with SW-620 colon it was 100% (inactive); in the assay on HCT-116 colon, 99.3% (inactive); in the assay on HCC-2998 colon, 102% (inactive). In addition, in the assay with KM12 colon, the growth is 96.1% (inactive).
Regarding `COc1ccc(Cl)cc1Nc1nc(C(F)(F)F)ccc1C(=O)N/N=C/c1ccc(N(C)C)cc1`, the growth was 82.7% (inactive) with T-47D breast; 115% (inactive) in the assay on BT-549 breast; 121% (inactive) in the assay on MDA-MB-435 melanoma; 109% (inactive) in the assay with SW-620 colon; 80.3% (inactive) in the assay on HCT-116 colon; 68.3% (inactive) in the assay on HCC-2998 colon. The growth in the assay on KM12 colon is 103% (inactive).
Take `NC1=CC(=O)c2cccnc2C1=O`: the growth in the assay with T-47D breast was -34.4% (active); in the assay on BT-549 breast, 9.57% (active); in the assay with MDA-MB-435 melanoma, -95.5% (active); in the assay on SW-620 colon it was -80% (active); in the assay on HCT-116 colon, -56.4% (active); in the assay with HCC-2998 colon, 59.9% (inactive). Further, the growth in the assay on KM12 colon is 58.9% (inactive).
On to `Cc1ccc(S(=O)(=O)Nc2cc(Sc3ccccc3)c(O)c3ccccc23)cc1`, for which the growth in the assay with T-47D breast was -1.22% (active); with BT-549 breast, 97.1% (inactive); in the assay with MDA-MB-435 melanoma, -95.4% (active); with SW-620 colon it was 108% (inactive); in the assay with HCT-116 colon, 58.9% (inactive); with HCC-2998 colon, 106% (inactive). Moreover, the growth in the assay on KM12 colon was 86.4% (inactive).
As to `O=C(N=Nc1c(O)[nH]c2ccccc12)Nc1ccc(Br)cc1`, the growth with T-47D breast was 91.6% (inactive); in the assay on BT-549 breast it was 89% (inactive); in the assay with MDA-MB-435 melanoma it was 90.4% (inactive); with SW-620 colon it was 91.6% (inactive); in the assay with HCT-116 colon, 88.6% (inactive); in the assay on HCC-2998 colon, 104% (inactive). Moreover, in the assay on KM12 colon, the growth was 92.4% (inactive).
Regarding `CNC(=O)c1cc(Oc2ccc3nc(NC(=O)Nc4ccc(C(F)(F)F)cc4)sc3c2)ccn1`, the growth is 44.8% (inactive) with T-47D breast; 62.3% (inactive) in the assay on BT-549 breast; 40.9% (inactive) in the assay with MDA-MB-435 melanoma; 37.9% (inactive) with SW-620 colon; 7.67% (active) with HCT-116 colon; 104% (inactive) in the assay with HCC-2998 colon. For the same compound, the growth in the assay on KM12 colon is 65% (inactive).
Regarding `COc1ccc(/C=C/C(=O)c2cc3c(N)c(C(=O)Nc4ccccc4)sc3nc2C)cc1`, the growth with T-47D breast is 46.7% (inactive); in the assay on BT-549 breast it was 2.86% (active); in the assay on MDA-MB-435 melanoma it was -23.9% (active); in the assay with SW-620 colon, 18% (inactive); in the assay with HCT-116 colon it was 8.12% (active); in the assay on HCC-2998 colon, 11.7% (inactive). Moreover, the growth in the assay on KM12 colon was 6.61% (active).
As for `CC(=O)N1N=C(c2ccc(Nc3nc(Nc4ccc(F)cc4)nc(Nc4ccc(F)cc4)n3)cc2)CC1c1ccccc1` (centres undefined), the growth in the assay with T-47D breast was 56.2% (inactive); with BT-549 breast, 120% (inactive); in the assay with MDA-MB-435 melanoma it was 105% (inactive); in the assay on SW-620 colon it was 95.7% (inactive); in the assay with HCT-116 colon it was 80.7% (inactive); in the assay with HCC-2998 colon, 94.3% (inactive). Besides, the growth in the assay with KM12 colon was 89.1% (inactive).
`O=Nc1c(O)ccc2ccccc12`: the growth with T-47D breast is 15.5% (inactive) and 76.1% (inactive); in the assay with BT-549 breast, 94.5% (inactive) and 90.8% (inactive); in the assay on MDA-MB-435 melanoma, -83.9% (active) and 116% (inactive); in the assay with SW-620 colon it was 27.5% (inactive) and 83.9% (inactive); with HCT-116 colon it was 6.49% (active) and 81% (inactive); with HCC-2998 colon, 110% (inactive) and 97.4% (inactive). Further, the growth in the assay with KM12 colon was 66.8% (inactive) and 109% (inactive).
For the compound `COc1ccc(/C(C)=C(\c2ccc(OCCN3CCOCC3)cc2)c2ccc(OC(=O)C3CCCCC3)cc2)cc1`, the growth was 77.9% (inactive) with T-47D breast; 112% (inactive) in the assay with BT-549 breast; 105% (inactive) in the assay with MDA-MB-435 melanoma; 102% (inactive) with SW-620 colon; 105% (inactive) in the assay on HCT-116 colon; 107% (inactive) in the assay with HCC-2998 colon. For the same compound, the growth with KM12 colon was 98.1% (inactive).
Consider `COc1ccc(-c2cc(-c3cccc(Cl)c3)c(C#N)c(=O)[nH]2)c(OC)c1`, for which the growth with T-47D breast was 97.8% (inactive); in the assay on BT-549 breast, 85.9% (inactive); in the assay on MDA-MB-435 melanoma, 87.1% (inactive); with SW-620 colon, 96.3% (inactive); with HCT-116 colon, 96.9% (inactive); with HCC-2998 colon it was 106% (inactive). Besides, the growth in the assay on KM12 colon was 102% (inactive).

For the origin of these results see PubChem BioAssay (NCI).
